system: T1, MEK4; details: concentration: 1 μM, replicates: in singlicate; n = 1
T1 construct: gene MAP2K4
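Note: KINOMEscan kinase panel screen.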

**Q.** For `CCn1c(-c2cccnc2O)nc2cnccc21` [SB-736715], which “%Inh” value is on record?
**A.** 0%

**Q.** `Cl.Oc1ccc(-c2nc(-c3ccccc3)[nH]c2-c2ccncc2)cc1` [SB-428218] was tested. Which “%Inh” value did it give?
**A.** 0%

**Q.** For `CC(=O)Nc1nc2cnc(Nc3cc(NC(=O)c4cccc(CCC#N)c4)ccc3C)nc2s1`, which “%Inh” value is on record?
**A.** 25%

**Q.** For `O=S(=O)(c1ccc(-c2ccnc3[nH]ccc23)cc1)N1CCCC1` [GSK846226], which “%Inh” value is on record?
**A.** 18%

**Q.** How did the “%Inh” value turn out when `CN1C(=O)C(Nc2ccc(Cl)c(C(=O)O)c2)=C(c2ccc(Cl)cc2)C1=O` [SB-404290] was run?
**A.** 26%

**Q.** How did the “%Inh” value turn out when `Fc1cc(Cl)ccc1Nc1ccnc2cc(I)ccc12` [GW551191] was run?
**A.** 46%

**Q.** With `O=c1cc(N2CCOCC2)nc2n(Cc3cccc(Cl)c3Cl)ccn12` [GSK2286295] as the compound, how does the “%Inh” value read?
**A.** 6%

**Q.** How did the “%Inh” value turn out when `Cn1ccc2ncnc(Oc3ccc(NC(=O)Nc4ccccc4)cc3)c21` was run?
**A.** 0%

**Q.** With `COc1cc(Nc2nccc(N3CCC(NC(=O)Nc4cc(C)ccc4C)C3)n2)cc(OC)c1OC` (stereo not drawn) [GSK1379762] as the compound, how does the “%Inh” value read?
**A.** 7%

**Q.** Which “%Inh” value does the source give for `CC(C)(C)c1ccc(C(=O)Nc2cn3cc(Cl)ccc3n2)cc1` here?
**A.** 33%

**Q.** Which “%Inh” value does the source give for `COc1ccccc1CNC(=O)c1cc(C(=O)c2ccccc2C)c[nH]1` [GSK364507] here?
**A.** 41%

**Q.** How did the “%Inh” value turn out when `O=C(O)COc1ncnc2cc(-c3ccc4[nH]ncc4c3)sc12` was run?
**A.** 37%

**Q.** `CS(=O)(=O)c1ccc(-c2nc3n(c2-c2ccncc2)CCC3)cc1` [SKF-105942] was tested. Which “%Inh” value did it give?
**A.** 8%

**Q.** Which “%Inh” value does the source give for `Cc1c(Cn2ccn3c(=O)cc(N4CCOCC4)nc23)cccc1C(F)(F)F` [GSK2289044] here?
**A.** 9%

**Q.** With `O=C(Nc1n[nH]c2cc(-c3cccc(F)c3F)ccc12)C1CC1` [SB-733894] as the compound, how does the “%Inh” value read?
**A.** 1%

**Q.** `Cc1csc(-c2nc(Nc3ccncc3)c3ccccc3n2)n1` [GW869640] was tested. Which “%Inh” value did it give?
**A.** 29%

**Q.** With `Cl.NC(=O)c1cccc(Nc2nccc(Nc3ccc(Oc4cccc(Cl)c4)c(Cl)c3)n2)c1` [GW659008] as the compound, how does the “%Inh” value read?
**A.** 22%

**Q.** Which “%Inh” value does the source give for `O=C1NC(=O)C(N2CCc3ccccc32)=C1c1ccccc1Cl` [SB-373598] here?
**A.** 9%

**Q.** With `COC(=O)c1c(-c2ccccc2)c2cc(C(=O)O)ccc2c(=O)n1Cc1ccccc1` as the compound, how does the “%Inh” value read?
**A.** 0%

**Q.** For `Cc1cc(-c2ccc3c(c2)CC[C@@H](N[C@@H](C)c2ccccc2)C3)cnc1N.Cl` [GW412617], which “%Inh” value is on record?
**A.** 34%

**Q.** For `Nc1ncnc2[nH]c(-c3ccccc3)nc12` [AH5015], which “%Inh” value is on record?
**A.** 13%

**Q.** `O=C(Nc1n[nH]c2nc(-c3nccs3)c(Br)cc12)C1CC1` [SB-742251] was tested. Which “%Inh” value did it give?
**A.** 13%

**Q.** For `Cc1ccccc1-n1cnc2c(N)ncnc21` [SKF-97510], which “%Inh” value is on record?
**A.** 0%

**Q.** Which “%Inh” value does the source give for `Clc1cc(Cl)cc(Nc2ccnc(Nc3cc(Cl)cc(Cl)c3)n2)c1` [GSK175726] here?
**A.** 0%

**Q.** `Cn1ccc2ncnc(Oc3ccc(Nc4nc5ccccc5[nH]4)cc3)c21` was tested. Which “%Inh” value did it give?
**A.** 0%

**Q.** For `CCCc1ccc(S(=O)(=O)NC2CCN(c3ccnc(Nc4ccc(F)cc4)n3)C2)cc1` (stereo not drawn) [GSK1379715], which “%Inh” value is on record?
**A.** 28%

**Q.** `COc1cc2nccc(Nc3ccc(NC(=O)c4ccc(C)cc4)c(O)c3)c2cc1OC.Cl` [GW440132] was tested. Which “%Inh” value did it give?
**A.** 19%

**Q.** Which “%Inh” value does the source give for `CCn1c(-c2ccccn2)nc2cnccc21` [SB-736398] here?
**A.** 19%

**Q.** Which “%Inh” value does the source give for `Cl.O=C(Nc1cccc(-c2nn3ncccc3c2-c2ccnc(Nc3cccnc3)n2)c1)c1c(F)cccc1F` [GSK312879] here?
**A.** 40%

**Q.** How did the “%Inh” value turn out when `Cc1ccc(NC(=O)Nc2cccc(Cl)c2)cc1-c1ccc(C(=O)Nc2ccncc2)cc1` [GSK1398468] was run?
**A.** 38%

**Q.** Which “%Inh” value does the source give for `O=C(Nc1ccc2c(c1)OCO2)NC1CCN(c2ccnc(Nc3ccc(F)cc3)n2)C1` (stereo not drawn) [GSK1379724] here?
**A.** 28%

**Q.** With `COc1ccc(Nc2nccc(NCCNC(=O)Nc3ccccc3F)n2)cc1` [GSK1379901] as the compound, how does the “%Inh” value read?
**A.** 11%

**Q.** Which “%Inh” value does the source give for `COc1ccc(Nc2nccc(-c3cccc(NC(=O)c4cc5cc(F)ccc5[nH]4)c3)n2)cc1` [GSK1229782] here?
**A.** 28%

**Q.** `Cc1cc(N2Cc3ccccc3C2)nc(Nc2ccc(S(=O)(=O)N3CCOCC3)cc2)n1.Cl` [GSK1669917] was tested. Which “%Inh” value did it give?
**A.** 0%

**Q.** `COc1ccc(CNC(=O)NC2CCN(c3ccnc(Nc4cc(OC)c(OC)c(OC)c4)n3)C2)cc1` (stereo not drawn) [GSK1379748] was tested. Which “%Inh” value did it give?
**A.** 6%

**Q.** For `Cc1ccc(-c2cc(-c3c[nH]nc3-c3ccccn3)ccn2)cc1` [GW684088], which “%Inh” value is on record?
**A.** 9%
